According to PubChem BioAssay (NCATS):
Values joined by “and” are separate entries in the source; they are usually repeats but may differ in a detail not shown here. Equal values may be shown once. Records with an inconclusive call do not appear. Active and inactive are the calls of the source. Calls follow the shape of the dose curve; as a rule, active = well fitted curve in the direction sought with a large enough effect; inconclusive = small, poorly fitted or top-dose-only effect, or another doubt; inactive = no such curve, though single readings can be large; an effect the other way counts as inactive or inconclusive.

How the values were obtained:
[1] = target: Cellular tumor antigen p53 (Homo sapiens) (UniProt P04637); test: Primary qHTS for small molecule compounds that upregulate eGFP-tagged delta133p53alpha (in N-terminal) cells. (AID 2060322); conditions: NCI-H358 eGFP-delta133p53alpha fluorescence, 24 h; activation: stronger effect = higher value;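 also: cells pre-induced with doxycycline then dosed without doxycycline; 0% = DMSO vehicle and 100% = reference activator; nearly all actives have a fitted effect of over 75% in size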
Outline: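 NCI-H358 cells pre-induced 24 h with 10 ng/ml doxycycline for eGFP-delta133p53alpha, plated dox-free and exposed 24 h at 37C to titrated compounds. Fixed, Hoechst-stained; gated GFP peak intensity by laser scanning cytometry, normalized to DMSO (0%) and 57.5 uM 5-azacytidine (100%).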

[2] = BET inhibitor-based combinations targeting novel dependencies in MECOM-rearranged (r) AML: OCI-AML3 cell line (AID 2202232); conditions: CellTiter-Glo luminescence, 48 h; Potency: OCI-AML3 viability; series mostly up to 46 µM; also: nearly all actives have a fitted effect of over 35% in size; also: potency is read from the fitted curve at half-maximal effect
Outline: (§1)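 Cells were plated at 500 per well and exposed to an 11-point dose series of each drug for 48 hr. Viability was measured by CellTiter-Glo luminescence, normalized to DMSO and empty-well controls, and summarized as AUC and per-cell-line Z-AUC.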

[3] = BET inhibitor-based combinations targeting novel dependencies in MECOM-rearranged (r) AML: MV-4-11 cell line (AID 2202233); conditions: MV-4-11 AML viability, CellTiter-Glo luminescence, 48 h; series mostly up to 46 µM; also: nearly all actives have a fitted effect of over 45% in size; also: potency is read from the fitted curve at half-maximal effect
Outline: (§2)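 Activity is given as area under the curve and as Z-AUC, mean-centred within each cell line. It comes from 11-point dose curves normalized to DMSO and empty wells. CellTiter-Glo luminescence was read after 48 hr drug exposure of 500 cells/well.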

[4] = BET inhibitor-based combinations targeting novel dependencies in MECOM-rearranged (r) AML: HNT-34 cell line (AID 2202234); conditions: HNT-34 AML viability, CellTiter-Glo luminescence, 48 h; series mostly up to 46 µM; also: nearly all actives have a fitted effect of over 35% in size; also: potency is read from the fitted curve at half-maximal effect
Outline: as §2

[5] = BET inhibitor-based combinations targeting novel dependencies in MECOM-rearranged (r) AML: AML-194 cell line (AID 2202237; also: nearly all actives have a fitted effect of over 40% in size; also: potency is read from the fitted curve at half-maximal effect); conditions: AML-194 (MECOM-r AML) viability, CellTiter-Glo, 48 h; series mostly up to 46 µM
Outline: as §1

[6] = BET inhibitor-based combinations targeting novel dependencies in MECOM-rearranged (r) AML: UCSD-AML1 cell line (AID 2202235); conditions: UCSD-AML1 AML cells viability, CellTiter-Glo, 48 h; series mostly up to 46 µM; also: nearly all actives have a fitted effect of over 40% in size; also: potency is read from the fitted curve at half-maximal effect
Outline: as §2

[7] = BET inhibitor-based combinations targeting novel dependencies in MECOM-rearranged (r) AML: AML-191 cell line (AID 2202236; also: nearly all actives have a fitted effect of over 35% in size; also: potency is read from the fitted curve at half-maximal effect); conditions: AML-191 viability, CellTiter-Glo luminescence, 48 h; series mostly up to 46 µM
Outline: as §1

Cellular tumor antigen p53 (Homo sapiens), sequence (P04637 whole entry, looked up): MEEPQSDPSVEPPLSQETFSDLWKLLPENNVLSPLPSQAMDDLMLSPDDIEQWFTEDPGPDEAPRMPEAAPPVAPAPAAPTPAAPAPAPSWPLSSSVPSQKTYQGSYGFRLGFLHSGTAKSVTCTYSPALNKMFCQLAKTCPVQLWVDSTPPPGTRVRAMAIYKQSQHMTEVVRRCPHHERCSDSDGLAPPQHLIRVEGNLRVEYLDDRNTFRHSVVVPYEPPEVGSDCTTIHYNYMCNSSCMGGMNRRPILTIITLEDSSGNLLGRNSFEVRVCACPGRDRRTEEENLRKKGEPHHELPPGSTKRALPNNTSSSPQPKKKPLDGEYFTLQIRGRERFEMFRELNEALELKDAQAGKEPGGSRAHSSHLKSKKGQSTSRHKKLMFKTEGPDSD

O=C(O)CCC1CCC(c2cc(F)ccc2F)(S(=O)(=O)c2ccc(Cl)cc2)CC1 (centres undefined)
inactive: activation [1] 33.4% | Potency [2] | Potency [3] | Potency [4] | Potency [5]

c1cc(-c2cnn3cc(-c4ccc(OCCN5CCCCC5)cc4)cnc23)ccn1
inactive: activation [1] 46.6%
active: Potency [2] 8.33 µM | Potency [3] 0.0833 µM | Potency [4] 1.66 µM | Potency [6] 9.34 µM | Potency [7] 8.33 µM | Potency [5] 9.34 µM

O=S(=O)(O)CCS
inactive: activation [1] 32.2% and 4.28% | Potency [2] | Potency [3] | Potency [4] | Potency [6] | Potency [7] | Potency [5]

NC(=O)N1CCC(CC(=O)N2CCC([C@H]3c4ncc(Br)cc4CCc4cc(Cl)cc(Br)c43)CC2)CC1
inactive: activation [1] 7.44%
active: Potency [2] 1.18 µM | Potency [3] 16.6 µM | Potency [4] 11.8 µM | Potency [6] 3.72 µM

Cc1ccc(C(=O)c2cc(O)c(O)c([N+](=O)[O-])c2)cc1
inactive: activation [1] 1.67% and 0.973% | Potency [2] | Potency [3] | Potency [4] | Potency [6] | Potency [5]

COc1c(N2C[C@@H]3CCCN[C@H]3C2)c(F)cc2c(=O)c(C(=O)O)cn(C3CC3)c12
inactive: activation [1] 0.987% | Potency [2] | Potency [4] | Potency [5]
